Screens as filed in PubChem.
In the library only some 1.8% were active in any assay of this set; here they are far more common.
TrxR1 substrate – rat thioredoxin reductase 1 substrate activity | O89049 | purified TrxR1 substrate turnover, NADPH consumption readout | Potency, µM (series often up to 114 µM), for the others: top-dose activity change, negative = substrate turnover | 390,000 tested, 0.01% active; note: % is set by controls: 0 for no effect and ±100 for the full control effect; nearly all actives have a fitted effect of over 50% in size
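Rat TrxR1, dispensed at 90 nM, was prereduced with 400 uM NADPH (final) for 5 min at ~22 deg C, then incubated with compound 15 min before 400 uM selenite. A first-read NADPH fluorescence drop versus no-compound background flagged substrates.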
rTrxR1 inhibitor – blocks rat thioredoxin reductase 1 | AID 588453 | recombinant rTrxR1, NADPH fluorescence consumption, selenite substrate | O89049 | 390,000 tested, 1% active | Potency, µM (titrated, usually from 114 µM), for the others: at the top dose activity change, negative = inhibition, actives largely listed as inhibitors; note: % is set by controls: 0 for no effect and ±100 for the full control effect; nearly all actives have a fitted effect of over 65% in size
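Rat TrxR1 (90 nM in the dispensed reagent) was pre-reduced with 400 uM NADPH for 5 min at room temperature, then incubated with compound for 15 min. After 400 uM selenite was added, NADPH fluorescence (Ex 340/Em 450 nm) was followed for 8 min.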
KAT2A inh – inhibitors of human GCN5L2 histone acetyltransferase. Q92830. GCN5L2 HAT assay, ThioGlo1 CoA-SH fluorescence. Potency, µM (series often up to 58.9 µM), without a hit: at the highest dose activity change, negative = inhibition, hits mostly inhibitors. 390,000 tested, 0.21% active. AID 504327; note: % is set by controls: 0 for no effect and ±100 for the full control effect
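ThioGlo1-coupled HAT assay: 20nM GCN5L2, 70uM acetyl-CoA, 75uM H3(1-25) peptide, pH 7.5. Fluorescence read at 340/540nm at start and after 20 min at room temperature.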
VDR inh – inhibitors of human vitamin D receptor. P11473. VDR-SRC2-3 peptide fluorescence polarization, 2 h. Potency, µM, for the others: max response, negative = inhibition, actives largely listed as inhibitors. 400,000 tested, 0.93% active; note: % is set by controls: 0 for no effect and ±100 for the full control effect
Target sequence (P11473 whole entry, looked up): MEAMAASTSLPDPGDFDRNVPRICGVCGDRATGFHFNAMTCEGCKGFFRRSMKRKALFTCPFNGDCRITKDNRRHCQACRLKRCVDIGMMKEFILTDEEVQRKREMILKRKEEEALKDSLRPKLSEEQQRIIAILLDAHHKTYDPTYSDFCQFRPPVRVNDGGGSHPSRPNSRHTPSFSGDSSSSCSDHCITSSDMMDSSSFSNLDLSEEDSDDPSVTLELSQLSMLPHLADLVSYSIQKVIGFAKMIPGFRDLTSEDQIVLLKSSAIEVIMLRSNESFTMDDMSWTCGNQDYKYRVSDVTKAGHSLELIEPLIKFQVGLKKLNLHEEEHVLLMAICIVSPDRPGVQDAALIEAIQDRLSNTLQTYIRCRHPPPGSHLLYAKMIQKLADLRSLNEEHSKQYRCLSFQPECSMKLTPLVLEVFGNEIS
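VDR–SRC2-3 interaction, FP format. Cmpds 23 nl via pintool, brief spin, 2 h ambient incubation.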
VDR confirm – confirmation of human vitamin D receptor inhibitors. shares compounds with VDR inh. VDR-coactivator inhibition assay, qHTS confirmation. Potency, µM, usual class: inhibitors. 840 tested, 89% active. AID 602199
VDR FP – confirmation of human VDR-coactivator binding inhibitors, fluorescein label; shares compounds with VDR inh; VDR-coactivator binding, fluorescein fluorescence polarization; Potency, µM (titrated, usually from 57.1 µM), without a hit: at the highest dose activity change, negative = inhibition, hits mostly inhibitors; 840 tested, 48% active
VDR bla – VDR (human) inhibition, cell-based beta-lactamase validation; Potency, µM (titrated, usually from 46.1 µM), without a hit: at the highest dose activity change, negative = inhibition, hits mostly inhibitors; AID 602202; shares compounds with VDR inh; VDR beta-lactamase reporter cells, FRET ratio; cells co-treated with VDR agonist LG190178; 840 tested, 23% active; note: % is set by controls: 0 for no effect and ±100 for the full control effect
VDR cytotox – cytotoxic in counter-screen for VDR inhibitors; shares compounds with VDR inh; 840 tested, 18% active; cytotoxicity counter-screen, cell viability, qHTS; Potency, µM (top dose mostly 48.3 µM), for the others: top-dose activity change, negative = cytotoxicity, hits mostly cytotoxic;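 note: plate controls were DMSO for no effect and high-concentration cycloheximide for full effect; nearly all actives have a fitted effect of over 75% in size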
* marks the source's active call; other numbers are inactive results; ? = inconclusive; · = no result given; [ ] = remark or other dose. Calls come from the whole dose curve; as a rule, active = well fitted curve in the direction sought with a large enough effect; inconclusive = small, poorly fitted or top-dose-only effect, or another doubt; inactive = no such curve, though single readings can be large; an effect the other way counts as inactive or inconclusive. Potency is the fitted concentration of half-maximal effect.

SMILES	TrxR1 substrate	rTrxR1 inhibitor	KAT2A inh	VDR inh	VDR confirm	VDR FP	VDR bla	VDR cytotox
NC(=O)N/N=C/c1ccccc1OC(=O)c1cc2ccccc2oc1=O	-3.6%	17.0%	-2.3%	-2.4%	·	·	·	·
Oc1ccccc1C=Nc1cccc2ccccc12	67.1%	26.1%	-1.5%	-11.7%	·	·	·	·
COc1cccc(/C=C/C(=O)c2cccc([N+](=O)[O-])c2)c1OC	5.0%[57.1 µM]	-65.3%	-3.2%	8.91µM*	3.77*	3.16µM*	?	?
c1ccc2c(N=NN3CCCCC3)ccnc2c1	-4.8%	5.6%	·	·	·	·	·	·
Cc1ccc(-c2ccc(/C=C3\C(=O)ON=C3c3ccccc3)o2)c([N+](=O)[O-])c1	-8.1%[57.1 µM]	11.2µM*	?	28.2µM*	3.77*	?	18.4µM*	13µM*
O=C(O)COc1ccc2c(c1)O/C(=C\c1cccs1)C2=O	-13.6%	-14.5%	-10.1%	0.1%	·	·	·	·
O=[N+]([O-])c1ccc(/C=C2\CCC(C3=CCCC3)=C2N2CCOCC2)cc1	-9.6%	39.8µM*	-5.8%	?	?	?	?	-2.3%
COc1cc(/C=N/N2C(=O)CSC2=S)cc(Br)c1O	6.5%[57.1 µM]	-51.5%	-8.1%	?	·	·	·	·
COc1ccc([N+](=O)[O-])c(S(=O)(=O)c2ccccc2)n1	1.5%[57.1 µM]	?	-1.9%	31.6µM*	15*	?	18.4µM*	16.4µM*
CCc1ccc(S(=O)(=O)Nc2ccc(O)c3ccccc23)cc1	-3.0%[57.1 µM]	2.1%[57.1 µM]	-20.0%	?	2.99*	8.91µM*	?	?
COc1ccc(C(=O)c2coc3c2C(=O)C(=O)c2ccccc2-3)cc1	-5.9%[57.1 µM]	-6.9%[57.1 µM]	-14.6%	?	6.31*	3.16µM*	?	-6.4%
COc1ccc(CN(Cc2ccccc2)C(=O)C2CC2)cc1COc1ccc(NC(C)=O)cc1	-16.5%	-20.7%	·	15.4%	·	·	·	·
N#Cc1cccc(NC(=O)N2CCCC3(CCN(S(=O)(=O)c4ccccc4)CC3)C2)c1	·	·	-13.4%	-3.6%	·	·	·	·
O=[S@]1Oc2ccccc2-c2ccccc21	-23.2%[57.1 µM]	18.2%[57.1 µM]	·	6.31µM*	4.74*	?	-9.6%	31.0%
O=S(=O)(c1ccc(N=C2NN=C(c3cc(F)ccc3F)CS2)cc1)N1CCOCC1	-1.4%[57.1 µM]	10.8%[57.1 µM]	-25.3%	1.58µM*	2.51*	?	-23.9%	?
N#Cc1ccc(/C=C/C(=O)c2cccnc2)cc1	-9.3%	22.4µM*	1.4%	11.2µM*	8.44*	?	?	?
CCOC(=O)N1CCN(/[N+]([O-])=N/OCOC)CC1	4.4%	15.5%	·	·	·	·	·	·
O=C(Oc1ccccc1/C=C\C(=O)c1cc2ccccc2o1)c1ccccc1	-7.2%	?	-5.1%	?	3.98*	?	?	-11.3%
CCOC(=O)c1sc(N)c(C(=O)Nc2ccccc2OC)c1C	-17.1%[57.1 µM]	1.3%[57.1 µM]	?	70.8µM*	10.6*	?	-14.9%	?
N#Cc1c(Nc2ccc(Cl)cc2)s[nH]c1=O	-12.6%[11.4 µM]	34.7%[11.4 µM]	-4.4%	10µM*	7.52*	?	1.7%	-14.3%
O=C(Nc1cccc(F)c1)N1CCCC2(CCN(C(=O)c3cc(C(F)(F)F)cc(C(F)(F)F)c3)CC2)C1	·	·	-3.1%	-17.3%	·	·	·	·
CCC(C)[C@@H](NC(=O)OC(C)(C)C)c1nnc(S(=O)(=O)Cc2cccc(C)c2)o1 (some centres not stated)	-15.0%	1.78µM*	-2.7%	25.1µM*	4.74*	?	?	?
CNc1ccc(/C=C2\C=Cc3ccccc32)cc1I	-8.3%	-8.0%	·	·	·	·	·	·
O=C(Nc1cccc(S(=O)(=O)Nc2ccccc2F)c1)c1ccc2ccccc2n1	-11.6%	24.7%	?	15.8µM*	3.77*	?	-18.9%	-38.5%
COc1ccc2c(c1O)-c1ccccc1CCN(C)C2	-4.0%	-6.2%	1.8%	-9.8%	·	·	·	·
SMILES	TrxR1 substrate	rTrxR1 inhibitor	KAT2A inh	VDR inh	VDR confirm	VDR FP	VDR bla	VDR cytotox
CC(C)(C)c1ccc(S(=O)(=O)/N=C2\C=C(NS(=O)(=O)c3ccccc3)C(=O)c3ccccc32)cc1	-8.2%	?	?	?	·	·	·	·
O=C(Cc1ccccc1)Nc1sc2c(c1C(=O)Nc1ccc(Cl)cc1)CCCC2	-4.8%	9.6%	?	28.2µM*	3.16*	2.24µM*	-12.7%	6.8%
COc1ccc(CNC(=O)Cn2c(=O)nc(-c3ccccc3)c3ccccc32)cc1OC	7.4%[57.1 µM]	24.3%[57.1 µM]	16.1%	6.3%	·	·	·	·
COc1cc(CN2c3ccccc3C(=O)CS2(=O)=O)cc(OC)c1	5.9%	?	-2.4%	-4.9%	·	·	·	·
CNc1c(Br)cc(C(O)C2=CCc3ccccc32)cc1Br (configuration not stated)	9.8%[0.0914 µM]	28.9%	·	·	·	·	·	·
COc1ccc(N=c2nc(-c3ccccc3)n(-c3ccc(C)cc3)s2)cc1	9.9%[0.0914 µM]	9.1%	·	?	·	·	·	·
CN(C)c1ccc(/C=C/c2ccnc3ccccc23)cc1	9.8%[0.0914 µM]	1.2%	·	·	·	·	·	·
C(=C\c1nc2ccccc2nc1/C=C/c1ccc2c(c1)OCO2)/c1ccc2c(c1)OCO2	0.0%	3.8%	·	·	·	·	·	·
O=C(C[n+]1csc2ccccc21)c1cccc([N+](=O)[O-])c1	2.3%	20.4%	·	·	?	?	5.4%	22.2%
COc1cc(/C=C/C(=O)c2ccc(F)cc2)cc(OC)c1OC	-6.6%	-63.1%	-10.0%	31.6µM*	21.2*	?	?	?
Cc1c(C(=O)NCc2ccccc2Cl)sc2ncnc(N(C)C3CCCCC3)c12	1.7%[57.1 µM]	21.3%[57.1 µM]	3.3%	16.9%	·	·	·	·
Cc1cc(Br)cc2c1N(Cc1ccccc1OC(C)C)C(=O)C2=O	-1.4%	21.7%	?	12.6µM*	3.98*	3.55µM*	23.1µM*	?
